# Measurements reported in PubChem BioAssay AID651871 (Sanford-Burnham Center for Chemical Genomics, 2012).
# Where “and” joins values, the source holds several entries; their conditions need not be identical. Equal values may be shown once.
# System: H9c2
# Assay: cardiomyocyte survival under oxidative or metabolic stress – cell-based, panel, H9c2 and HL-1, ATP luminescence, set 2, SAR follow-up (AID 651871);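 further: cells exposed to stressor for 2 h before ATP readout; reference of the scale not given here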
# Conditions: H9c2/HL-1 cardiomyocytes, H2O2 oxidative stress; with H2O2, run 1, at 79 µM (top of the series)
row,Compound,activity (protection/inhibition)
1,COc1cc(-c2cc(C(=O)Nc3cccc(C(=O)NCc4ccccc4)c3)c3ccccc3n2)cc(OC)c1OC,83.5%
2,CCOC(=O)c1cccc(NC(=O)CNC(=O)c2cc(-c3cc(OC)c(OC)c(OC)c3)nc3ccccc23)c1,77.6%
3,COc1ccc2nc(-c3cc(OC)c(OC)c(OC)c3)cc(C(=O)NCC(=O)Nc3ccc(C(C)=O)cc3)c2c1,92.2% and 97.6%
4,COc1ccc2c(c1OC)C(=O)N1c3ccccc3C(=O)N(Cc3cccc(Cl)c3Cl)C21 (centres undefined),62.2% and 104% and 61.7%
